Binding signal data for one sequence are collected here from PMC7862700, “An all-to-all approach to the identification of sequence-specific readers for epigenetic DNA modifications on cytosine”.

Common to all, as to experiment: DAPPL (digital affinity profiling via proximity ligation, sequencing); 10 mM Tris-HCl pH 7.5, 50 mM NaCl, 1 mM DTT, 4% glycerol, room temperature, 30 min; GST-TFs on glutathione beads, 16-mer random dsDNA library, 0.1% formaldehyde crosslink after washing; high values mean tight binding
Settings in all cases: protein: recombinant; tags: N-terminal GST; dsDNA, one strand shown

Experiment [1] has as its target T1, ELK1 (Homo sapiens, UniProt P19419 1-428).
T1 sequence: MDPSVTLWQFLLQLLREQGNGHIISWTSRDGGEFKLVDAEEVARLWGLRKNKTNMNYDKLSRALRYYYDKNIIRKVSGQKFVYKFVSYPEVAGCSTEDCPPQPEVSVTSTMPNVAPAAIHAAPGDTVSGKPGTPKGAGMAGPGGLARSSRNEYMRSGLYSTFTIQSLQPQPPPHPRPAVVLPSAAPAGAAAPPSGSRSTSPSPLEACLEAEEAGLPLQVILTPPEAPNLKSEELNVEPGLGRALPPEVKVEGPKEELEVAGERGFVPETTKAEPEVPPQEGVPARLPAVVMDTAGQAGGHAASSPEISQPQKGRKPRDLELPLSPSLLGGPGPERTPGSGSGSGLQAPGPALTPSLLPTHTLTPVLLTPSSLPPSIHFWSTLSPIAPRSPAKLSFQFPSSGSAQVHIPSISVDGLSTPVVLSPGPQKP
The essentials: (§1)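 Sequencing on an Illumina NextSeq500 followed washing, crosslinking with 0.1% formaldehyde, proximity ligation (BsaI/T4 ligase, 1 h, 37 °C) and PCR amplification of pools that had been incubated for 30 min at room temperature with 200 nmole of a random double-stranded 16-mer DNA library in Tris/NaCl/DTT/glycerol buffer. Each pool held DNA-barcoded human transcription factors, expressed in yeast as GST fusions and captured on glutathione beads, plus a tag-only sample. Binding signal is a hexamer's read frequency for a factor divided by its frequency in the tag-only sample.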

In experiment [2] the target is T2, GABPA (Homo sapiens, UniProt Q06546 1-454).
T2 sequence: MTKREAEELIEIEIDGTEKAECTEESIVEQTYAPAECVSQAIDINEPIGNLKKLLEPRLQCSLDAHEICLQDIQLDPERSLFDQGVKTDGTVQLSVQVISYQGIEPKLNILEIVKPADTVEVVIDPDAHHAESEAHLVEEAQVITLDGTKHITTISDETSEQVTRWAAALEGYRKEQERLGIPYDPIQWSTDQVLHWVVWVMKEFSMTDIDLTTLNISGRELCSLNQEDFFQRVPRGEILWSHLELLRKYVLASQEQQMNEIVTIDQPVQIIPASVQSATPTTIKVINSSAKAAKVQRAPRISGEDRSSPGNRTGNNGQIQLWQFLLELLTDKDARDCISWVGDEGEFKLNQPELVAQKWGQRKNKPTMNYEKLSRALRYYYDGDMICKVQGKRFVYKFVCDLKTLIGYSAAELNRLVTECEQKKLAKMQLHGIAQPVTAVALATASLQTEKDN
The essentials:
as §1

Experiment [3] deals with T3, ERG (Homo sapiens, UniProt P11308 1-479).
T3 sequence: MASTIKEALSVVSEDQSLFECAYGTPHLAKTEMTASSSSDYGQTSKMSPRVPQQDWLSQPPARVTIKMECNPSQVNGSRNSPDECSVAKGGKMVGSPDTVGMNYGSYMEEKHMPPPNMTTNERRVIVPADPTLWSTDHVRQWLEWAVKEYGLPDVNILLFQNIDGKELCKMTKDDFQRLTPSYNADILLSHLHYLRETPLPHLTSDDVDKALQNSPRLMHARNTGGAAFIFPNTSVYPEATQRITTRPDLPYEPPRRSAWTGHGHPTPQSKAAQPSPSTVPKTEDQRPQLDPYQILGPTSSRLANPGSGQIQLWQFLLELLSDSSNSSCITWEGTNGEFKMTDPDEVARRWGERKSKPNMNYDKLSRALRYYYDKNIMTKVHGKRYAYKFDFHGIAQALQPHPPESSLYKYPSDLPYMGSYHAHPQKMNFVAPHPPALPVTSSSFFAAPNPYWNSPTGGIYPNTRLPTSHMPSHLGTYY
The essentials: as §1

In experiment [4] the target is ELF1 (Homo sapiens, UniProt P32519 1-619). Put shortly: as §1
Experiment [5] concerns the target T4, EHF (Homo sapiens, UniProt Q9NZC4 1-300).
T4 sequence: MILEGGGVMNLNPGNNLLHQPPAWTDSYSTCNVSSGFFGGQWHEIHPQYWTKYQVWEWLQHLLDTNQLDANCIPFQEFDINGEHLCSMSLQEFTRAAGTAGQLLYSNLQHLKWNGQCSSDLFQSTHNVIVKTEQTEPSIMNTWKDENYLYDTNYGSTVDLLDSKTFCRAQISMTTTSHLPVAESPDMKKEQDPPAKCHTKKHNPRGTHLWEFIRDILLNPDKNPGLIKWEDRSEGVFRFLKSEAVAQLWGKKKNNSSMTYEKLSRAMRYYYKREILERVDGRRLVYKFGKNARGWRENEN
Put shortly: as §1

For experiment [6], the target named is SPIB (Homo sapiens, UniProt Q01892 1-262). Put shortly:
as §1

The target in experiment [7] is T5, ELK3 (Homo sapiens, UniProt P41970 1-407).
T5 sequence: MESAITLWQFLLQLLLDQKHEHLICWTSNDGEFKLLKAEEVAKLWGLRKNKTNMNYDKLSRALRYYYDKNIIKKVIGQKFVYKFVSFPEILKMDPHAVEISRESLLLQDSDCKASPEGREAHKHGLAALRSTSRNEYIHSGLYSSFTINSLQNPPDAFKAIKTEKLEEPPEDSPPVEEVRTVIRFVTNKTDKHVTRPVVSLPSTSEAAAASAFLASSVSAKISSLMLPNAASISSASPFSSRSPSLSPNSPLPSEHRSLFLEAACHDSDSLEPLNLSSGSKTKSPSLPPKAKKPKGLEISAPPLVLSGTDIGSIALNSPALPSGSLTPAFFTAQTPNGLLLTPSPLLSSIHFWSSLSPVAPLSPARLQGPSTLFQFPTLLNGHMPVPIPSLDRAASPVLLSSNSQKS
The essentials:
as §1

Experiment [8] deals with T6, SPIC (Homo sapiens, UniProt Q8N5J4 1-248).
T6 sequence: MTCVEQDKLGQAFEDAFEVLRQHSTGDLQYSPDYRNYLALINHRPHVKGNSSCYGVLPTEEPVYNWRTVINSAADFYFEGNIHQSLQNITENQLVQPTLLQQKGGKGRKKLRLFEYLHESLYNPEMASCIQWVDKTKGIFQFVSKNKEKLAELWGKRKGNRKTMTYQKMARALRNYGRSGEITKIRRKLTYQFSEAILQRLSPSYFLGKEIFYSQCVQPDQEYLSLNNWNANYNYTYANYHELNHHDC
Put shortly: as §1

Experiment [9] deals with T7, ELK4 (Homo sapiens, UniProt P28324-2 1-405).
T7 sequence: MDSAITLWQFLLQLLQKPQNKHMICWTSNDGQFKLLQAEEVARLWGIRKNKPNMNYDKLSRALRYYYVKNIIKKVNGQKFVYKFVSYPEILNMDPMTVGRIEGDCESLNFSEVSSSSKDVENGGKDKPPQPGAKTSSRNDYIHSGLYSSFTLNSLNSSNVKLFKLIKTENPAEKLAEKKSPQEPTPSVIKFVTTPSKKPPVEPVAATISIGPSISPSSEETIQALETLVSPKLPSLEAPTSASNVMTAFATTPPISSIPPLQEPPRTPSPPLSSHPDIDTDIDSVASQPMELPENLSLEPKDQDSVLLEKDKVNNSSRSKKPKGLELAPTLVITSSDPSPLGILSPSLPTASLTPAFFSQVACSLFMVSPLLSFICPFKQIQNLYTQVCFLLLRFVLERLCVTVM
The essentials: as §1

Experiment [10] concerns the target T8, ELF3 (Homo sapiens, UniProt P78545 1-371).
T8 sequence: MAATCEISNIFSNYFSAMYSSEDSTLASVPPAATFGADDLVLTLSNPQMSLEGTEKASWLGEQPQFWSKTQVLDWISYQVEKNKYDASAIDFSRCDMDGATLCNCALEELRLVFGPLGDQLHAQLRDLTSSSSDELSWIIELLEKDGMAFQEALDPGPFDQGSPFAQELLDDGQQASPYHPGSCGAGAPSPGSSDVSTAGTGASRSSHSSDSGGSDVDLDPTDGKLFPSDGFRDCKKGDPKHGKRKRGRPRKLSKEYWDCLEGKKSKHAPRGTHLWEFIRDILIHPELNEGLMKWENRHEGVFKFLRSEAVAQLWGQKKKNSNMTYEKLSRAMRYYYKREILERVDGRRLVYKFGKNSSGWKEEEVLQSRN
The essentials: as §1

For experiment [11], the target named is ETV1 (Homo sapiens, UniProt P50549 1-477). The essentials:
as §1

The target in experiment [12] is T9, ETV3L (Homo sapiens, UniProt Q6ZN32 1-361).
T9 sequence: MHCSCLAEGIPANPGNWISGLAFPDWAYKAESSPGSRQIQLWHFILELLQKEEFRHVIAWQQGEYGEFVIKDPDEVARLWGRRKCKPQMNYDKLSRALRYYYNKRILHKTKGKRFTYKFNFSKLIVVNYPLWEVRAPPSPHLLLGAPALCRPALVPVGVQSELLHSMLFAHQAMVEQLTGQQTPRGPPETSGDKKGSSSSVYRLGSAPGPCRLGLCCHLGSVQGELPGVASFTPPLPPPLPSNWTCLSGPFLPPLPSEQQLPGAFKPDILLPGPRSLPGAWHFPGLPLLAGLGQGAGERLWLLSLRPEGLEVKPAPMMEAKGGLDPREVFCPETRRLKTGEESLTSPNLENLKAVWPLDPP
Put shortly:
as §1

Experiment [13] deals with T10, ETV7 (Homo sapiens, UniProt Q9Y603 1-341).
T10 sequence: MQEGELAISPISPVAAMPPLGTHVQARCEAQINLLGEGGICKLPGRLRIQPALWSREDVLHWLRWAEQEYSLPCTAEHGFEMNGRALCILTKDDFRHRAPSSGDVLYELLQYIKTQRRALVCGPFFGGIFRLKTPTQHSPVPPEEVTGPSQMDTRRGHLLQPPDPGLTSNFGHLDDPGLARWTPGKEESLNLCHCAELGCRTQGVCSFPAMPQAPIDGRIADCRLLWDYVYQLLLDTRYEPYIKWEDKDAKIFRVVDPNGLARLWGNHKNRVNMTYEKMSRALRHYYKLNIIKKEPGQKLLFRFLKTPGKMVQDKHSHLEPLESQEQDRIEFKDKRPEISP
The essentials:
as §1

Experiment [14] addresses T11, ETV3 (Homo sapiens, UniProt P41162-2 1-143).
T11 sequence: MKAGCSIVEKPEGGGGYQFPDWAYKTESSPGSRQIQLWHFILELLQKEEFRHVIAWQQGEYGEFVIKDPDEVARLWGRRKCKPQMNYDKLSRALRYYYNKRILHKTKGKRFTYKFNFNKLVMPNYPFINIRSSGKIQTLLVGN
Put shortly:
as §1

Experiment [15] deals with ETV6 (Homo sapiens, UniProt P41212 1-452). The essentials: as §1
ETV6, sequence (P41212 whole entry): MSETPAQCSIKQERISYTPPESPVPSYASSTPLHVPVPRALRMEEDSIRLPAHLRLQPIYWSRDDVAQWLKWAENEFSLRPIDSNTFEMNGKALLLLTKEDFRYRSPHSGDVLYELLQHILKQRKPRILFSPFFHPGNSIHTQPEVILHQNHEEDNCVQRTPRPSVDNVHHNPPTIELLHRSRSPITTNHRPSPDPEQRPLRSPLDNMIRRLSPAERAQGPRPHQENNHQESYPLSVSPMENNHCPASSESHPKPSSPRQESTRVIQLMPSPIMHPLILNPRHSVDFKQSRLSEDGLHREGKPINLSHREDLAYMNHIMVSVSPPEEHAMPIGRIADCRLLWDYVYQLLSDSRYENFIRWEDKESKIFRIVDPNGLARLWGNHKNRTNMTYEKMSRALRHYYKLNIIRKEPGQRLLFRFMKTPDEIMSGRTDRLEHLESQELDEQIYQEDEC

ETV1, sequence (P50549 whole entry): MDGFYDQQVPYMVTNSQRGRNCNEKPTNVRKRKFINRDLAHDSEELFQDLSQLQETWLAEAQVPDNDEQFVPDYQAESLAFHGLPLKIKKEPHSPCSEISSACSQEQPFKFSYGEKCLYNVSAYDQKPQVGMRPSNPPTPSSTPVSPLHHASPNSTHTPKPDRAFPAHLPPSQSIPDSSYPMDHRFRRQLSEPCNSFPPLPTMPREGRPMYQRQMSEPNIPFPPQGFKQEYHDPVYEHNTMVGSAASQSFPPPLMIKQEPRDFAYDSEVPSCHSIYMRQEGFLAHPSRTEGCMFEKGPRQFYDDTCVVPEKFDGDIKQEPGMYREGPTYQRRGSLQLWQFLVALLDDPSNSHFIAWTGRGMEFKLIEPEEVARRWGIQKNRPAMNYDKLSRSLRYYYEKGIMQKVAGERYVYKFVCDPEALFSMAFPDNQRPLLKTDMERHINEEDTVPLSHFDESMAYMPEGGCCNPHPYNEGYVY
SPIB, sequence (Q01892 whole entry): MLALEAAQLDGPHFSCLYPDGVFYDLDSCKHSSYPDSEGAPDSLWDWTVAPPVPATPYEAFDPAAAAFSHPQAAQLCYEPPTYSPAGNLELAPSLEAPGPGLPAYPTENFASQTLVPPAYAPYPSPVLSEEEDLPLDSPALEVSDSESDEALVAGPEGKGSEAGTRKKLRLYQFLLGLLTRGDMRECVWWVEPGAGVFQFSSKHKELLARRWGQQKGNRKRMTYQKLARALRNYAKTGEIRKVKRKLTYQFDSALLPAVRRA
ELF1, sequence (P32519 whole entry): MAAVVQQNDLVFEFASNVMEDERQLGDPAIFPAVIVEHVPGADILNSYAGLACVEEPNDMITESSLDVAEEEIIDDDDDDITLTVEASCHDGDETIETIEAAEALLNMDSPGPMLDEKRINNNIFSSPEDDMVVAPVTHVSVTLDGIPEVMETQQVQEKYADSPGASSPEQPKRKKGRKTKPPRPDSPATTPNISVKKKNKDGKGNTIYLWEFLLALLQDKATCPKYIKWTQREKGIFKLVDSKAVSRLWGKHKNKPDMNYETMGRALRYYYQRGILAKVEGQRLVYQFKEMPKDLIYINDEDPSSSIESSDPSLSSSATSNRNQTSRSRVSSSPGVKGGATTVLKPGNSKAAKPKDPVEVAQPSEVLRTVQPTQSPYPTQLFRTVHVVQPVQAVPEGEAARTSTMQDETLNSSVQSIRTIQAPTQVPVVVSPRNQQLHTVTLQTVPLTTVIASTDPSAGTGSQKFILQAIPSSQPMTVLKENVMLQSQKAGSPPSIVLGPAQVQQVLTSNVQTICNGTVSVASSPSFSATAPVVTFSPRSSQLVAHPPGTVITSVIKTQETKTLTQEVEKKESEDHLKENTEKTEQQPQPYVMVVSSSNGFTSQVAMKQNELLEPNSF

As to TAAAGG, the binding signal in [1] is 1.03 fold enrichment (6-mer frequency, TF over GST control); in experiment [2], 1.03 fold enrichment (6-mer frequency, TF over GST control); in experiment [3], 1.03 fold enrichment (6-mer frequency, TF over GST control); in experiment [4], 1.08 fold enrichment (6-mer frequency, TF over GST control); in experiment [5], 1.12 fold enrichment (6-mer frequency, TF over GST control); in experiment [6], 1.03 fold enrichment (6-mer frequency, TF over GST control). Moreover, the binding signal in experiment [7] was 1.1 fold enrichment (6-mer frequency, TF over GST control); in experiment [8], 1.11 fold enrichment (6-mer frequency, TF over GST control); in experiment [9], 1.07 fold enrichment (6-mer frequency, TF over GST control); in experiment [10] it was 1.1 fold enrichment (6-mer frequency, TF over GST control); in experiment [11], 1.03 fold enrichment (6-mer frequency, TF over GST control); in experiment [12], 1.04 fold enrichment (6-mer frequency, TF over GST control). Moreover, the binding signal in experiment [13] was 1.09 fold enrichment (6-mer frequency, TF over GST control); in [14] it was 1.09 fold enrichment (6-mer frequency, TF over GST control); in experiment [15], 1.07 fold enrichment (6-mer frequency, TF over GST control).
